Screening results (PubChem)
The full list was thinned out, with hits kept by preference.
14-3-3 PPI = alters human 14-3-3 gamma binding to Raf peptide; FP, 14-3-3gamma / TMR-pS259-Raf peptide binding; inhibition, % at 40 µM; P61981; AID 422; actives 0.19% (n = 160,000); in the data active means inhibition above about 30%;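 further: 0% = protein plus tracer without compound and 100% = blank with tracer alone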
Target sequence (P61981 whole entry, looked up): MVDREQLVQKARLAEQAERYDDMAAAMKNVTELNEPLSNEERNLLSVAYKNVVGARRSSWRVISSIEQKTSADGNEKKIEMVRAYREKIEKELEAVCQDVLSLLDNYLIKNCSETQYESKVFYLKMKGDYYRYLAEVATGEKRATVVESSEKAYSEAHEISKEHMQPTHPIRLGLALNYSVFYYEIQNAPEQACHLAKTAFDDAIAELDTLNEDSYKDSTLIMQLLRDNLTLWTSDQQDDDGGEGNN
Numbers without * were called inactive.

Screening CC(=O)Nc1ccc(N=Cc2c(O)c(C(=O)Nc3ccccc3)cc3ccccc23)cc1 returned 14-3-3 PPI 174*.
`CCSc1nnc2c(n1)OC(c1cccc(C)n1)Nc1ccccc1-2` (stereo not given) gave 14-3-3 PPI 2.
O=C(CSc1nnnn1-c1ccc2c(c1)OCO2)N1CCCCC1 was read as 14-3-3 PPI -3.
Cc1ccc(N(C)S(=O)(=O)c2ccc3[nH]cc(C(=O)NCc4ccccn4)c(=O)c3c2)cc1C was read as 14-3-3 PPI -3.
`Cc1cc(C=Nc2ccc(N3CCOCC3)cc2)c(O)c([N+](=O)[O-])c1` gave 14-3-3 PPI 86*.
For Cc1ccc(C)c(-n2c(CCC(=O)O)ccc2-c2cccs2)c1 the results were 14-3-3 PPI -25.
For COc1ccc(N=Cc2cc([N+](=O)[O-])cc(Br)c2O)cc1OC the results were 14-3-3 PPI 9.
For COc1cccc(Oc2cc([N+](=O)[O-])cc3c2C(=O)Nc2ccccc2O3)c1 the results were 14-3-3 PPI 61*.
NS(=O)(=O)c1ccc(CCNC(=O)c2cccn3c(=O)c4cc5ccccc5cc4nc23)cc1 was read as 14-3-3 PPI 91*.
For CCc1sc(-c2cc3ccc(OC(C)=O)cc3oc2=O)nc1-c1ccc(C)cc1C the results were 14-3-3 PPI -55.
For CCC(C)OC(=O)C1=C(C)NC2=C(C(=O)CC(c3ccccc3)C2)C1c1cccc2ccccc12 (stereo not given) the results were 14-3-3 PPI 19.
`COc1ccc(Br)cc1C1Nc2ccc(Br)cc2-c2nnc(SC)nc2O1` (stereo not given) gave 14-3-3 PPI -173.
Screening COc1ccc(OC)c(S(=O)(=O)Nc2ccc(C(C)=O)cc2)c1 returned 14-3-3 PPI -2.
For CC(=O)Nc1cccc(NC(=O)c2cccc([N+](=O)[O-])c2C)c1 the results were 14-3-3 PPI -2.
For Cc1ccccc1N1C(=O)c2ccccc2C1=O the results were 14-3-3 PPI 0.
`CC(=O)OCCNc1ccc2noc3c2c1C(=O)c1ccccc1-3` gave 14-3-3 PPI active.
Cc1ccc(CSc2nnc3c(n2)OC(c2ccccn2)Nc2ccccc2-3)cc1 (stereo not given) was read as 14-3-3 PPI -6.
`COc1ccc(OC)c(C=Cc2ccc3cccc(O)c3n2)c1` gave 14-3-3 PPI -4.
For O=C1CCCc2c1cc(C(=O)NCCCO)c(=O)n2-c1ccc(Cl)cc1 the results were 14-3-3 PPI 9.
For COC(=O)C1=CN(CC2CCCO2)C=C(C(=O)OC)C1c1ccc(OC)cc1 (stereo not given) the results were 14-3-3 PPI 0.
Screening COc1ccc(C2CC(c3cccc(Br)c3)Nc3nnnn32)c(OC)c1 (stereo not given) returned 14-3-3 PPI -9.
For Cc1ccc(N)cc1N1C(=O)c2ccccc2C1=O the results were 14-3-3 PPI -4.
For CCn1c(CSc2nnc3ccccn23)nc2cc(C(=O)O)ccc21 the results were 14-3-3 PPI 139*.
`COc1ccc(-n2nc3c(c2NC(=O)c2ccccc2Br)CSC3)cc1` gave 14-3-3 PPI -11.
COc1ccc(S(=O)(=O)CCC(=O)Nc2ccc(Br)c(C)c2)cc1 was read as 14-3-3 PPI 1.
For Cc1nc2ccc(C(=O)O)cc2c2c1CC(C)S2 (stereo not given) the results were 14-3-3 PPI 73*.
COCCNC(=O)c1c[nH]c2ccc(S(=O)(=O)N(C)c3ccc(F)cc3)cc2c1=O was read as 14-3-3 PPI -5.
For Cc1cccc(-n2ccnc2SCC(=O)Nc2ccc([N+](=O)[O-])cc2)c1C the results were 14-3-3 PPI 0.
CCn1c(CSc2nnc(-c3cccnc3)n2-c2ccccc2C)nc2cc(C(=O)O)ccc21 was read as 14-3-3 PPI 127*.
`CCCCn1c(CCNC(=O)c2ccc(F)cc2)nc2ccccc21` gave 14-3-3 PPI -7.
For O=C1c2cccc(Cl)c2C(=O)c2c1cccc2N1CCOCC1 the results were 14-3-3 PPI 4.
For CCSc1nnc2c(n1)OC(c1ccc(C)cc1)Nc1ccccc1-2 (stereo not given) the results were 14-3-3 PPI 5.
Screening COC(=O)c1nc2n(n1)C(c1cc(OC)c(OC)c(OC)c1)C=C(c1cccc(OC)c1)N2 (stereo not given) returned 14-3-3 PPI -8.
For Cc1ccccc1N=Cc1ccc(Br)c([N+](=O)[O-])c1 the results were 14-3-3 PPI -3.
Cc1cc2c(c(C)c1Cl)CN(CCc1ccc(F)cc1)CO2 was read as 14-3-3 PPI 0.
CCCSc1nnc2c(n1)OC(c1ccco1)Nc1ccccc1-2 (stereo not given) was read as 14-3-3 PPI -10.
O=C1CC(c2ccccc2OCc2ccccc2)c2ccc3ccccc3c2N1 (stereo not given) was read as 14-3-3 PPI -2.
